According to PubChem BioAssay (NCATS):
Several values for one entry are separate records, joined by “and”; a condition that tells them apart may be missing. Identical values can stand only once. Records with an inconclusive call do not appear. A call without a number means that no potency is given here. Values without a mark were called inactive. Activity calls are given as the source filed them. Unless noted, calls come from the whole dose curve; as a rule, active = well fitted curve in the direction sought with a large enough effect; inconclusive = small, poorly fitted or top-dose-only effect, or another doubt; inactive = no such curve, though single readings can be large; an effect the other way counts as inactive or inconclusive.

How the values were obtained:
[1] = biological target: Cellular tumor antigen p53 (Homo sapiens) (UniProt P04637); assay: Primary qHTS for small molecule compounds that upregulate eGFP-tagged delta133p53alpha (in N-terminal) cells. (AID 2060322); conditions: NCI-H358 eGFP-delta133p53alpha fluorescence, 24 h; activation: stronger effect = higher value; note: series mostly up to about 56 µM; nearly all actives have a fitted effect of over 75% in size
How it was run: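 NCI-H358 cells pre-induced 24 h with 10 ng/ml doxycycline to express N-terminal eGFP-delta133p53alpha, then dosed 24 h at 37C without doxycycline; fixed, Hoechst-stained, GFP intensity by laser scanning cytometry, normalized to DMSO (0%) and 57.5 uM 5-azacytidine (100%).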

[2] = biological target: Cellular tumor antigen p53 (Homo sapiens) (UniProt P04637); assay: Primary qHTS for small molecule compounds that upregulate eGFP-tagged delta133p53alpha (in C-terminal) cells. (AID 2060324); note: potency is the fitted concentration of half-maximal effect
How it was run: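 C-terminal eGFP-tagged delta133p53alpha NCI-H358 line; dox-induced (100 ng/ml, 24 h) then plated without dox; compounds pinned in titration, 24 h 37 °C/5% CO2; PFA fix, Hoechst nuclei; GFP by LSC.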

[3] = biological target: Aldehyde dehydrogenase, mitochondrial (Homo sapiens) (UniProt P05091); assay: qHTS for Inhibitors of the Aldehyde Dehydrogenase Family (ALDH2) Validation screens (AID 2061302; active = well fitted inhibition curve with a large enough effect; title and protocol of this record describe different tests)
[4] = biological target: Retinaldehyde dehydrogenase 3 (Homo sapiens) (UniProt P47895); assay: qHTS for Inhibitors of the Aldehyde Dehydrogenase Family (ALDH1A3) Validation screen (AID 2061312); note: nearly all actives have a fitted effect of over 45% in size

Chain of Cellular tumor antigen p53 (Homo sapiens) (P04637 whole entry, looked up): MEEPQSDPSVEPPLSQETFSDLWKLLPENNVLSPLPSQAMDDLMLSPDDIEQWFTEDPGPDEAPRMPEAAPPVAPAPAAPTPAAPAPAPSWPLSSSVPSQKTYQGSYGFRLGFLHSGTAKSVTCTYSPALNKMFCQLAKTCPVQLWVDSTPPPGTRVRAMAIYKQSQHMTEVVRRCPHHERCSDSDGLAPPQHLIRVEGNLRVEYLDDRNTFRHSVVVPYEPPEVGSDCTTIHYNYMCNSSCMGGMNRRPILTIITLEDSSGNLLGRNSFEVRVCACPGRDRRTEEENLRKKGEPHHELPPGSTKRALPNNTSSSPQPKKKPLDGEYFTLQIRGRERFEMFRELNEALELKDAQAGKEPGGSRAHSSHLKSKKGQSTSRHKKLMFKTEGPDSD

Row | SMILES | activation [1] | Potency [2] | Potency [3] | Potency [4]
1 | COc1ccccc1N1CCN(CCCCNC(=O)c2ccc3ccccc3c2)CC1 | -23% | inactive | inactive | inactive
2 | CCO/C([O-])=N/c1c[n+](N2CCOCC2)no1 | 9.21% and 19.2% | inactive | inactive | inactive
3 | CC[C@@H](C)[C@H]1O[C@]2(CC[C@H]1C)C[C@@H]1C[C@@H](CC=C(C)[C@@H](O[C@H]3C[C@H](OC)[C@@H](O[C@H]4C[C@H](OC)[C@@H](O)[C@H](C)O4)[C@H](C)O3)[C@@H](C)C=CC=C3CO[C@@H]4[C@H](O)C(C)=C[C@@H](C(=O)O1)[C@]34O)O2 | -12.1% | inactive | inactive | inactive
4 | NS(=O)(=O)C#Cc1ccccc1 | 60.6% | 30.1 µM (active) | inactive | inactive
5 | Fc1cccc(/C=N/N=C/c2cccc(F)c2)c1 | -12.5% | inactive | inactive | inactive
6 | COc1ccc(C(=O)NCc2cccnc2)cc1C(=O)NCc1cccnc1 | -12.6% | inactive | inactive | inactive
7 | O=C(CCNNC(=O)c1ccncc1)NCc1ccccc1 | -11.9% and -31.2% | inactive | inactive | inactive
8 | CCc1cccc(N(C)C(N)=Nc2cccc3ccccc23)c1 | 19.2% | inactive | inactive | inactive
9 | OC[C@H]1O[C@H](n2cnc3c(N[C@H]4CCC[C@@H]4O)ncnc32)[C@H](O)[C@@H]1O | -36% | inactive | inactive | inactive
